In PMC4336329 (PLoS ONE, 2015):
Out of some 310,000 compounds screened, about 14,000 (4.5%) showed an effect of 50% or more. Effects have a minus sign here. What follows is part of a selection rich in strong results, with near analogues and random picks from the rest.

Each molecule was assayed against human ether-à-go-go-related gene (hERG) potassium channel (human, UniProt Q12809) (assay: primary screen, population patch clamp on CHO cells stably expressing hERG; higher = less effect of the substance).
Sequence of human ether-à-go-go-related gene (hERG) potassium channel (Q12809 whole entry, looked up): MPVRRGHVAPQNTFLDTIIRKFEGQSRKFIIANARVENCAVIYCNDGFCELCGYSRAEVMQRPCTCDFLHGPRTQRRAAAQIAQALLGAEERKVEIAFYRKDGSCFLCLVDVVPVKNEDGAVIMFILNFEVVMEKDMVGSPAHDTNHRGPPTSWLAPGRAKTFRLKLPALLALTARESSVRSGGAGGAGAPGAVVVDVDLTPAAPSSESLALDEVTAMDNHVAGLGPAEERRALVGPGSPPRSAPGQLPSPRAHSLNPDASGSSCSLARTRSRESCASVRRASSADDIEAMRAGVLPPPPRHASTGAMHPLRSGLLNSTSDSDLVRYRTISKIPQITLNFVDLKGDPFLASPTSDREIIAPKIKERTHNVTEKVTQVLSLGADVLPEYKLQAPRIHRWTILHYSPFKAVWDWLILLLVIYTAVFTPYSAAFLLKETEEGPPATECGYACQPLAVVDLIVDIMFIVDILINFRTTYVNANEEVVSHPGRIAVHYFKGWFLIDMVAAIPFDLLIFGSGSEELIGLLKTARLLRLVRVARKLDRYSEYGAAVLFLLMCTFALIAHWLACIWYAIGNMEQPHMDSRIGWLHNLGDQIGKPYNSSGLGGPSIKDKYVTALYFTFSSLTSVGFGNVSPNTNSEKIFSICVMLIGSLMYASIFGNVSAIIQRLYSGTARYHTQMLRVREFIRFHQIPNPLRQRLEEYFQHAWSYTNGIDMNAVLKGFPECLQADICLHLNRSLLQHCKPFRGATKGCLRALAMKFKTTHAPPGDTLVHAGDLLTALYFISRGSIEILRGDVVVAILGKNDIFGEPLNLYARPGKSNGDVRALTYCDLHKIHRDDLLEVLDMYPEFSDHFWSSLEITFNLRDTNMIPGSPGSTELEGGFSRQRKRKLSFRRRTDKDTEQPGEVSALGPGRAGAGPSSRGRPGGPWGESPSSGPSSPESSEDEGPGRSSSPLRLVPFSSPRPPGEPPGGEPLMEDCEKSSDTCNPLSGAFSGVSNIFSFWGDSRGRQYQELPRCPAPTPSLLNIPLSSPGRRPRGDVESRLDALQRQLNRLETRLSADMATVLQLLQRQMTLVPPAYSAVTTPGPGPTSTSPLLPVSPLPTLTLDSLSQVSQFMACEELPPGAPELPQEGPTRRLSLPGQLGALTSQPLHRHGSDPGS
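Also: peak tail current of the secondary pulse compared with the same well before compound.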

| Compound | hERG current change (%, negative = inhibition) at 10uM [%] |
| --- | --- |
| CCN1CCN(c2nc(-c3ccccc3Cl)nc3ccccc23)CC1.Cl | -69.9 |
| COc1ccc(N2CCN(C(=O)c3cccn4c(=O)c5ccccc5nc34)CC2)cc1 | -60.1 |
| Cc1ccc(CN(C(=O)c2cccs2)C2CCS(=O)(=O)C2)cc1 (centres unmarked) | -46.5 |
| CCOC(=O)c1[nH]c2ccc(C)cc2c1N=C(C)N(C)C | -9.99 |
| [S-]C(=Nc1ccc(Cl)cc1)N[n+]1ccccc1 | 1.12 |
| CC(=O)NC(Cc1ccc(F)cc1)C(=O)O (centres unmarked) | -24.1 |
| COc1ccc(CN2CC(C(=O)NCCCOC(C)C)CC2=O)cc1 (centres unmarked) | 0.406 |
| CCN(CC)CC(=O)Nc1ccc(Oc2ccc(NC(=O)CN(CC)CC)cc2)cc1 | 17.1 |
| CC(C1CC2CCC1C2)N1CC(O)=C(c2nc3ccccc3[nH]2)C1=N (centres unmarked) | -17.9 |
| O=C(NCc1ccncc1)/C(=C/c1cccc([N+](=O)[O-])c1)NC(=O)c1ccccc1 | -71 |
| Cc1ccc(S(=O)(=O)N/N=C\c2ccc3c(c2)OCO3)cc1C | -11.8 |
| CCCCCc1cc(=O)oc2c(C(CCN3CCCC3)c3cc(OC)c(OC)c(OC)c3)c(OC)cc(OC)c12 (centres unmarked) | -65.6 |
| Cc1ccc(S(=O)(=O)CCC(=O)OCC(=O)c2c(N)n(CC(C)C)c(=O)n(C)c2=O)cc1 | -27.9 |
| COc1ccc(-c2nc(Cn3c(SCc4ccc(F)cc4)nc4ccncc43)c(C)o2)cc1OC | -55.6 |
| O=C(CCCCn1c(=O)c2ccccc2n(Cc2ccc(F)cc2Cl)c1=O)NCc1ccco1 | -5.07 |
| O=C(CCNC(=O)c1ccccc1Cl)Nc1cccc(S(=O)(=O)N2CCOCC2)c1 | 0.307 |
| CC1(C)Cc2c(sc3c2C2=NCCN2C=N3)CS1.Cl | -16.3 |
| COc1ccc(-c2cc3ccccc3n2CC(O)CN2CCC(C)CC2)cc1.O=C(O)C(=O)O (centres unmarked) | -77 |
| Cc1cc(C)c(S(=O)(=O)N2CCOC2CNC(=O)C(=O)NCCc2ccc(S(N)(=O)=O)cc2)c(C)c1 (centres unmarked) | -17.8 |
| COc1ccccc1-n1cnnc1SC1CCOC1=O (centres unmarked) | 4.66 |
| COc1ccccc1NC(=O)/C(=C\c1cccnc1)NC(=O)c1ccccc1 | -65.5 |
| CCOC(=O)CSc1ccc2nnc(-c3ccccc3)n2n1 | -39.3 |
| Cc1ccc(C2CC(=O)C=C(Nc3ccc(Cl)cc3)C2)cc1 (centres unmarked) | 7.93 |

| Compound | hERG current change (%, negative = inhibition) at 10uM [%] |
| --- | --- |
| CCC(=O)N1CCc2cc(S(=O)(=O)CCC(=O)N3CCN(c4ccccc4)CC3)ccc21 | 3.15 |
| CC(C)n1c(CN2CCN(Cc3ccccc3)CC2)nc2ccccc21 | -14.4 |
| CSc1ncccc1C(=O)OCC(=O)c1ccc(S(=O)(=O)N2CCCCC2)cc1 | 23.5 |
| O=C(c1cc(COc2ccc(F)cc2Cl)on1)N1CCCC(c2ccccc2)C1 (centres unmarked) | -5.56 |
| Clc1ccc(OCCCn2cncn2)cc1Cl | -12.2 |
| CCOC(=O)N1CCN(c2ccc([N+](=O)[O-])cc2)CC1 | -59.4 |
| Cl.c1ccc(Cn2nnnc2CN2CCCC2)cc1 | 2.31 |
| COc1ccc(S(=O)(=O)N2CCN(CC(=O)Nc3cc(C(F)(F)F)ccc3Cl)CC2)cc1 | -4.6 |
| Cc1cccn2c(=O)c3cc(C(=O)NCc4ccco4)c(=N)n(C4CCCCC4)c3nc12 | -77.4 |
| CCN(CC1CCCN(CCc2cccc(OC)c2)C1)C(=O)c1ccoc1C (centres unmarked) | -62.8 |
| O=C(NCc1ccco1)c1ccc(Cn2c(=O)c3ccccc3n(Cc3ccc(Cl)cc3)c2=O)cc1 | 8.16 |
| CC1CCN(C2(O)C(=O)Nc3ccc(Cl)cc32)CC1 (centres unmarked) | 4.26 |
| CC(NC(=O)c1ccccc1[N+](=O)[O-])C1CC2CCC1C2 (centres unmarked) | 5.96 |
| Cc1cc2nc(C3CCN(Cc4nnnn4Cc4ccccc4)CC3)[nH]c2cc1C | -52.3 |
| N#Cc1nc(-c2cccc(Cl)c2)oc1N1CCC(C(N)=O)CC1 | 0.912 |
| CCOc1ccc(NC(=O)C2CC(=O)OC2c2ccccc2)cc1 (centres unmarked) | 6.5 |
| CC(=O)Nc1ccc(Nc2cc(C)nc3ccccc23)cc1 | -7.21 |
| COC(=O)c1cc(C(=O)N2CCN(C(=O)c3ccco3)CC2)cc([N+](=O)[O-])c1 | -66.7 |
| CC1CC(c2ccccc2)n2nc(NC(=O)c3cccs3)nc2N1 (centres unmarked) | 16.6 |
| CC1CCCN(C(=O)CCS(=O)(=O)c2ccc3c(c2)n(C)c(=O)c(=O)n3C)C1 (centres unmarked) | 1.25 |
| Cn1c(=O)c2c(nc(SCC(=O)NCC3CCCO3)n2Cc2ccc(F)cc2)n(C)c1=O (centres unmarked) | -41.6 |
| OC(COc1ccccc1)CN1CCCCCC1 (centres unmarked) | -4.43 |
| O=C(CSc1nc2ccccc2c(=O)n1CC1CCCO1)N1CCN(c2ccccc2)CC1 (centres unmarked) | -73.4 |

| Compound | hERG current change (%, negative = inhibition) at 10uM [%] |
| --- | --- |
| Cc1ccc(C(=O)N2CCN(c3ncccn3)CC2)c(C)c1 | 12.1 |
| C/C=C/c1ccc(OCCNCc2ccccc2)c(OC)c1.O=C(O)C(=O)O | -39.8 |
| CCCNC(=O)CN(C)S(=O)(=O)c1c(C)cc(C)cc1C | 6.62 |
| CCCC(C)c1nc(C(N)=O)c2[nH]c(=O)n(-c3ccc(OC)c(OC)c3)c2n1 (centres unmarked) | 12.6 |
| O=C(Nc1ccc(Br)cc1F)c1ccc2c(c1)OCCO2 | 12.3 |
| Cc1cc(Oc2ccccc2)nc(SCC(=O)Nc2ccccc2)n1 | 19.4 |
| COc1ccc(C2(CNS(=O)(=O)c3ccc(C)cc3)CCOCC2)cc1 | 15.4 |
| Cc1ccc(OCCCC(=O)Nc2ccc(S(=O)(=O)N3CCOCC3)cc2)cc1 | -25.7 |
| CC(NC(=O)c1cccc(N(C)C)c1)c1ccc(-n2ccnc2)cc1 (centres unmarked) | -68.3 |
| CN1CCN(c2nc3ccccc3nc2C(C#N)C(=O)OC2CCCCC2)CC1 (centres unmarked) | -79.5 |
| c1ccc(-c2csc3ncnc(N4CCN(Cc5ccc6c(c5)OCO6)CC4)c23)cc1 | -57.6 |
| Cl.O=C(NN1CCN(Cc2ccccc2Cl)CC1)c1ccc(Br)cc1 | 18.3 |
| O=C(NCCN1CCOCC1)C1CCC(=O)N1Cc1ccc(F)cc1 (centres unmarked) | 1.05 |
| Cc1cc(C)n(C(=O)COc2ccccc2C)n1 | -3.33 |
| CCC(=O)c1ccc(OCC(=O)N2CCN(C(=O)c3ccccc3)CC2)cc1 | -37.8 |
| CCOc1ccc(C(=O)c2nc3c(n2O)CCCC3)cc1 | 18.5 |
| COC(=O)c1sc(N)c(C(=O)OC)c1COC(=O)c1c(C)noc1C | -3.57 |
| N#Cc1ccc(COC(=O)CC(NC(N)=O)c2ccc(Cl)cc2)cc1 (centres unmarked) | -59.9 |
| Cc1ccccc1N1CCN(C2CCCN(C(=O)CCC3(C)CC3)C2)CC1 (centres unmarked) | -48.6 |
| CCC1CCc2sc(C(=O)NCC(c3ccc(OC)cc3)N3CCOCC3)cc2C1 (centres unmarked) | -5.82 |
| COC(=O)[C@H](CCSC)NC(=O)Nc1ccc(C)cc1 | 11.6 |
| CCOC(=O)c1[nH]c2ccccc2c1NC(=O)CN(C)C | 7.08 |
| CCOC(=O)c1[nH]c2ccc(F)cc2c1NC(=O)c1ccccc1C(=O)O | 19.4 |

| Compound | hERG current change (%, negative = inhibition) at 10uM [%] |
| --- | --- |
| Cn1c(=O)n(C)c2cc([N+](=O)[O-])c(N3CCN(C(=O)c4ccccc4Cl)CC3)cc21 | -34.4 |
| CC(C)C(=O)Nc1nc2ccc(S(C)(=O)=O)cc2s1 | 5.14 |
| O=C(NC1CCCC1)C(c1cccnc1)N(C(=O)c1csnn1)C1CC1 (centres unmarked) | 4.97 |
| CN(C)CCCCOc1ccccc1F.O=C(O)C(=O)O | 14.4 |
| O=C1CSC(c2ccccc2)N1CC(O)c1ccc([N+](=O)[O-])cc1 (centres unmarked) | -12.1 |
| CCN(CC)C(=O)CSc1nc2c(sc(=S)n2CC)c(=O)n1-c1ccccc1 | -66.9 |
| CCN(CC)CCn1c(NCc2cccc(OC)c2OC)nc2ccccc21 | -47 |
| CCc1ccc(CN(C)C(=O)C2CCC(=O)N(Cc3ccccn3)C2)cc1 (centres unmarked) | -1.48 |
| CCNC(=S)NNC(=O)Cn1c(=O)c2c(ncn2CCOC)n(Cc2ccccc2)c1=O | 15.3 |
| Cc1nn(Cc2ccccc2)c(C)c1/C=N/NC(=O)c1ccncc1 | -46.4 |
| COc1cccc(OCC(=O)N2CCC3(CC2)CC(=O)c2ccccc2O3)c1 | -55.8 |
| C/C(=N\Nc1ccc(Cl)cc1)c1c(O)cc(C)oc1=O | 15.3 |
| Cc1sc(NC(=O)c2cc(-c3ccc(Cl)cc3)nc3ccccc23)c(C(N)=O)c1C | 5.31 |
| Nc1ccccc1NC(=O)NC(=O)c1ccccc1 | 12.5 |
| CCN(CC(=O)NCCc1ccc(Cl)cc1)Cc1nc2ccccc2c(=O)[nH]1 | -53.3 |
| N#Cc1c(-c2ccco2)cc(C2CC2)nc1SCC(=O)c1ccccc1 | 17.4 |
| Cn1cc(Br)c(C(=O)Nc2sc3c(c2C(N)=O)CCC3)n1 | 18.4 |
| Cc1ccc(CO/N=C/C2=C(Cl)c3ccccc3CC2)cc1 | 16.8 |
| Cc1c(C(=O)NCC(c2ccco2)N2CCCC2)oc2ccc(Cl)cc12 (centres unmarked) | -42.1 |
| CC1CCN(CCc2nc3cc(NS(=O)(=O)c4ccccc4)ccc3n2C)CC1 | -65.5 |
| O=C(CSc1nc2ccccc2c(=O)n1CCCN1CCOCC1)Nc1cccc(S(=O)(=O)N2CCCCCC2)c1 | -72.2 |
| O=C(Nc1cccc(C(=O)N2CCN(Cc3ccccc3)CC2)c1)c1ccccc1 | -16.7 |
| CCN(CC)CCOCCOc1ccccc1F | -3.91 |
